Screening results from PubChem.
Compounds with a hit are over-represented: about 3.5% of the library has one in this group of screens.
GPR151 activ: activators of human GPR151 | Q8TDV0 | PathHunter beta-arrestin GPR151 cells, luminescence | activation, % at 11.2 µM | 650,000 compounds, 1% hits; in the data active means activation above about 4.9%;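 further: 0% = median of compound wells and 100% = cells with positive control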
TEAD-YAP inh: TEAD-YAP interaction inhibition; 640,000 compounds, 1.4% hits; HEK-TIYL cells, TEAD-Gal4/YAP UAS-luciferase luminescence; inhibition, % at 9.12 µM; in the data active means inhibition above about 32%;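 further: 0% = median of test compound wells and 100% = reference inhibitor wells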
MITF inh: blocks human microphthalmia-associated transcription factor; AID 1259374; 650,000 compounds, 0.91% hits; AlphaScreen MITF homodimerization, bead proximity signal; O75030; inhibition, % at 2.6 µM; in the data active means inhibition above about 50%;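 further: 0% = vehicle wells with protein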
Target sequence (O75030 whole entry, looked up): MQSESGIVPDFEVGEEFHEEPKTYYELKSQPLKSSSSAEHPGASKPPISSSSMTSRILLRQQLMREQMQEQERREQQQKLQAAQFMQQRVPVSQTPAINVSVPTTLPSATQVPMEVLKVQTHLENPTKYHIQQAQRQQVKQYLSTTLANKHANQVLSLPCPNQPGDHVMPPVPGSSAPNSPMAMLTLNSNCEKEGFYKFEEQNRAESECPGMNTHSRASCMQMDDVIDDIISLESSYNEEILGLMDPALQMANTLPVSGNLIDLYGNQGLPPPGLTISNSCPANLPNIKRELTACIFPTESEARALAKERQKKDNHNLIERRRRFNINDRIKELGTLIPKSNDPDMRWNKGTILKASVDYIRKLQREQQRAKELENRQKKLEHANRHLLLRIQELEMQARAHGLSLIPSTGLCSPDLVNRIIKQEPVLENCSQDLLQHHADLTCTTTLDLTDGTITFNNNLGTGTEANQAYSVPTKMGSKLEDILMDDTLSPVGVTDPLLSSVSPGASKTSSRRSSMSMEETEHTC
FBW7 activator: activators of human E3 ligase FBW7; Q969H0; normalized activity (activation), % at 26.1 µM; AID 1259310; AlphaScreen FBW7–phospho-cyclin E peptide binding, activator screen; 650,000 compounds, 0.13% hits; in the data active means normalized activity above about 1.9%;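 further: purified mutant Fbw7 with reduced substrate affinity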
MITF confirm: confirmation of human MITF inhibitors. 4,700 compounds, 16% hits. AlphaScreen MITF homodimerization, biotin/His-MITF beads. shares compounds with MITF inh. inhibition, % at 2.6 µM;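 active means inhibition above a cutoff derived from the DMSO control wells, cut at about 28% in these data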;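 further: 0% = MITF dimer wells with DMSO only; inhibitors lower the bead chemiluminescence by keeping MITF from dimerizing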
AlphaScreen DR: AlphaScreen optical interference, dose response counter-screen; shares compounds with MITF inh; AlphaScreen optical interference counterscreen, cell-free; IC50, µM; 480 compounds, 6% hits; AID 1259373; call rule not given here
AS interf ctr: optically interferes with AlphaScreen signal; shares compounds with MITF inh; LysRS AlphaScreen counterscreen, signal interference, triplicate; inhibition, % at 2.6 µM; 4,700 compounds, 7.6% hits; AID 1259376;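 active means inhibition above a cutoff derived from the DMSO control wells, cut at about 30% in these data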
* = called active by the depositor; · = not tested or not shown.

SMILES	GPR151 activ	TEAD-YAP inh	MITF inh	FBW7 activator	MITF confirm	AS interf ctr	others
O=C(c1ccncc1)N1CCN(Cc2cccc(Cl)c2)CC1	-0.7	-0.8	73.5*	-0.2	9.0	16.6
Cc1cccc2cc(C#N)c(NCCNC(=O)CCC(=O)O)nc12	-0.5	-5.6	1.7	0.2	·	·
CSc1ccc(CN2CCN(Cc3ccncc3)CC2)cc1	0.3	6.0	60.5*	0.0	3.5	-2.2
CC(=O)Nc1ccc(CN(CCN(C)C)Cc2ccccc2)cc1	0.2	2.5	59.5*	0.3	-3.5	0.1
O=C(NCc1nc2ccccc2[nH]1)c1cnc(Nc2ccccc2)s1	-0.6	-5.7	5.5	-0.1	·	·
COc1ccc(CN2CCC(N3CCCC3)CC2)cc1	-0.4	-1.6	52.4*	0.4	3.0	2.6
O=C(c1ccco1)N1CCN(c2nccn3c(-c4ccccc4CO)cnc23)CC1	-2.3	-0.5	-7.5	-0.3	·	·
O=C(c1ccco1)N1CCN(Cc2ccncc2)CC1	-0.7	-1.3	82.5*	-0.5	6.8	27.3
CCC(C)(C)c1ccc(OCCOCCn2cncn2)c(Cl)c1	2.3	7.7	66.6*	-0.1	-0.2	2.6
CCOc1ccc(CN(C)CCN(C)C)cc1	0.1	-5.2	85.0*	0.1	-1.8	1.3
CCCCNC(=S)N(Cc1ccccc1)Cc1ccccc1	1.5	-0.1	-9.8	0.3	·	·
CC(C(=O)Nc1ccccc1-c1ccccc1)N1CCN(C)CC1 (stereo not drawn)	-0.1	-5.1	68.1*	-0.1	-2.8	-1.0
C=CCc1cc(Cl)ccc1OCCCN1CCN(CC)CC1	-1.6	11.2	80.6*	0.1	0.5	18.6
O=C(O)c1ccc2c(c1)C1C=CCC1C(c1ccc(F)cc1)N2 (stereo not drawn)	1.5	0.0	29.6	-0.7	·	·
O=C(c1ccc(Br)s1)N1CCC2(CC1)CC(O)(c1ccc(F)cc1)CO2 (stereo not drawn)	0.1	7.1	-4.4	0.0	·	·
Cc1ccc(C)c(CN2CCN(CCOCCO)CC2)c1	-0.8	-1.2	80.8*	-0.1	17.1	7.5
COc1ccccc1COCC(O)CNCc1ccncc1 (stereo not drawn)	-0.1	3.1	70.5*	0.0	7.8	14.8
CN(C)/C=C/C=C/C(=O)C1CCC/C(=C\C=C\N(C)C)C1=O (stereo not drawn)	1.3	8.7	70.4*	-0.2	62.7*	-0.7	AlphaScreen DR=>6.48
N#Cc1c(-c2ccccc2)cc(-c2ccccc2)nc1SCc1ccc(Cl)c(Cl)c1	-0.3	-8.4	5.2	-0.1	·	·
CCOc1ccc(S(=O)(=O)N2CCOCC2)c2cccnc12	-0.2	-5.4	19.0	0.5	·	·
COc1ccc(/C(C)=N/N=C2\NC(=O)CS2)cc1OC	-1.0	-9.3	11.5	0.0	·	·
CCCC(C)NC(=O)Cc1ccc(Br)cc1 (stereo not drawn)	1.0	-14.6	50.8*	0.0	3.2	8.8
O=C(NNC(=S)NCc1ccco1)C1c2ccccc2Oc2ccccc21	-1.6	-2.8	15.4	0.0	·	·
OCC1CCCN1c1nc(NCc2ccccc2)c2ncn(-c3ccsc3)c2n1 (stereo not drawn)	0.7	0.2	-1.2	-0.2	·	·
Clc1ccc2c(c1)CC(c1nc(Nc3cncnc3)c3ccccc3n1)CO2 (stereo not drawn)	-0.2	1.6	50.6*	0.3	55.4*	2.9	AlphaScreen DR=>6.48
SMILES	GPR151 activ	TEAD-YAP inh	MITF inh	FBW7 activator	MITF confirm	AS interf ctr	others
CC(Oc1ccc(O)cc1)(P(=O)(O)O)P(=O)(O)O	2.4	·	96.6*	1.4	96.0*	15.8	AlphaScreen DR=>6.48
COC(C(=O)Nc1ccccc1C(=O)O)c1ccccc1 (stereo not drawn)	-0.3	4.1	11.7	0.0	·	·
CCn1c(N/N=C/c2cccnc2)nc2c1c(=O)[nH]c(=O)n2C	1.1	-5.7	4.9	-0.1	·	·
CN(C(=O)Cc1ccc(NC2=NC3CS(=O)(=O)CC3S2)cc1)C1CCCCC1 (stereo not drawn)	4.0	-7.7	57.8*	-0.9	56.2*	42.2*
O=C(CN1C(=O)C2C3C=CC(C3)C2C1=O)N1CCN(c2cccc(C(F)(F)F)c2)CC1 (stereo not drawn)	2.7	4.3	9.4	-0.1	·	·
OC(CN1CCOCC1)CN1CCN(Cc2ccc3c(c2)OCO3)CC1 (stereo not drawn)	0.4	-0.9	76.2*	0.1	6.7	9.7
